Results on 16 molecules are retold here after PubChem BioAssay (NCI).

Test systems include HL-60(TB) leukemia; HT29 colon; SNB-75 CNS; SNB-19 CNS; U251 CNS; PC-3 prostate; SK-MEL-5 melanoma; UACC-62 melanoma; LOX IMVI melanoma; SK-MEL-28 melanoma; EKVX NSCLC; UO-31 renal; TK-10 renal; ACHN renal; CAKI-1 renal; SK-MEL-2 melanoma; A498 renal; CCRF-CEM leukemia; SN12C renal.
What all share (assay): NCI-60 one-dose screen, 48 h (100 = growth as untreated, 0 = no growth, -100 = all killed)
Holding throughout (conditions): 10 µM unless noted

Each structure is given as a SMILES string. Values joined by “and” are separate entries in the source; they are usually repeats but may differ in a detail not shown here. Equal entries are not always repeated. About 83,000 compounds went through this panel and 20% of them were active in at least one assay; those are over-represented in the sample as a whole.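 Negative percent growth values reflect cell death: -40 means 40% of the cells present at the start died, and -100 means all died.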 Active and inactive are the calls of the source. Rule for the calls: active = growth percent below 10; inactive = the rest.

For `Cc1ccc(NC(=O)c2cc3ccccc3cc2O)c(C)c1`, the growth in the experiment on HL-60(TB) leukemia was 54.3% (inactive).
On to `O=C1CN2CCC1CC2`, for which the growth is 99.5% (inactive) in the experiment on HT29 colon; 102% (inactive) with SNB-75 CNS; 104% (inactive) in the experiment on SNB-19 CNS; 101% (inactive) in the experiment on U251 CNS; 104% (inactive) in the experiment with PC-3 prostate; 103% (inactive) with SK-MEL-5 melanoma. Moreover, the growth in the experiment with UACC-62 melanoma was 104% (inactive); with LOX IMVI melanoma it was 104% (inactive); with SK-MEL-28 melanoma it was 119% (inactive); with EKVX NSCLC it was 109% (inactive); in the experiment on UO-31 renal it was 84.6% (inactive); in the experiment on TK-10 renal, 106% (inactive). Further, the growth in the experiment on ACHN renal was 101% (inactive); in the experiment with CAKI-1 renal, 103% (inactive); with HL-60(TB) leukemia it was 94% (inactive).
Regarding `CCOC(=O)c1c(SC)nc(-c2ccc(Cl)cc2)sc1=N`, the growth with UACC-62 melanoma is 5.48% [100 µM] (active) and 7.26% [100 µM] (active); in the experiment on TK-10 renal, 6.59% [100 µM] (active) and 15.8% [100 µM] (inactive).
Take `O=C/C=C/c1ccco1`: the growth was 95.1% (inactive) with HT29 colon; 80.5% (inactive) with SNB-75 CNS; 106% (inactive) in the experiment with SNB-19 CNS; 95.1% (inactive) in the experiment with U251 CNS; 83.7% (inactive) in the experiment with PC-3 prostate; 113% (inactive) in the experiment with SK-MEL-5 melanoma. Besides, the growth in the experiment on LOX IMVI melanoma was 98.2% (inactive); with SK-MEL-28 melanoma, 114% (inactive); with SK-MEL-2 melanoma, 108% (inactive); with EKVX NSCLC it was 100% (inactive); in the experiment with TK-10 renal, 97.7% (inactive); in the experiment with ACHN renal, 109% (inactive). Moreover, the growth in the experiment with CAKI-1 renal is 95.6% (inactive); in the experiment with A498 renal it was 96.9% (inactive); with HL-60(TB) leukemia, 88.2% (inactive); in the experiment with CCRF-CEM leukemia it was 100% (inactive).
As for `O=S(=O)(O)c1ccc(Cl)cc1`, in the experiment with HL-60(TB) leukemia, the growth is 89.1% (inactive).
Regarding `O=c1[nH]c(=O)n(Cl)c(=O)n1Cl`, the growth is 106% (inactive) and 112% (inactive) in the experiment on HT29 colon; 124% (inactive) and 105% (inactive) in the experiment with SNB-75 CNS; 106% (inactive) and 98.2% (inactive) in the experiment on SNB-19 CNS; 98.5% (inactive) and 113% (inactive) with U251 CNS; 98.8% (inactive) and 98% (inactive) in the experiment with PC-3 prostate; 103% (inactive) and 93.7% (inactive) in the experiment with SK-MEL-5 melanoma. Moreover, the growth in the experiment with UACC-62 melanoma is 98.7% (inactive) and 101% (inactive); with LOX IMVI melanoma it was 109% (inactive) and 105% (inactive); in the experiment on SK-MEL-28 melanoma, 117% (inactive) and 122% (inactive); in the experiment with EKVX NSCLC, 107% (inactive) and 101% (inactive); in the experiment on UO-31 renal, 84.3% (inactive) and 86.7% (inactive); in the experiment with TK-10 renal, 115% (inactive) and 117% (inactive). Moreover, the growth is 101% (inactive) and 108% (inactive) with CAKI-1 renal; 106% (inactive) and 127% (inactive) in the experiment with A498 renal; 110% (inactive) and 115% (inactive) with HL-60(TB) leukemia; 101% (inactive) and 104% (inactive) with CCRF-CEM leukemia.
As for `C[C@]12CCc3sc(Nc4ccc(OC(F)(F)F)cc4)nc3C1=CC[C@@H]1[C@@H]2CC[C@]2(C)C(=O)CC[C@@H]12`, the growth in the experiment on HT29 colon is 13% (inactive); in the experiment with SNB-75 CNS, 68.6% (inactive); in the experiment with U251 CNS, 34.1% (inactive); in the experiment on PC-3 prostate it was 38.6% (inactive); with SK-MEL-5 melanoma, 95.9% (inactive); in the experiment with UACC-62 melanoma, 63.4% (inactive). The growth was 34.8% (inactive) in the experiment with LOX IMVI melanoma; 65.3% (inactive) in the experiment on SK-MEL-28 melanoma; 61.8% (inactive) in the experiment with SK-MEL-2 melanoma; 78.4% (inactive) with EKVX NSCLC; 71.2% (inactive) with SN12C renal; 54.3% (inactive) with UO-31 renal. The growth with TK-10 renal is 98.2% (inactive); in the experiment on ACHN renal, 71.6% (inactive); in the experiment with CAKI-1 renal it was 60.4% (inactive); in the experiment on A498 renal, 75% (inactive); with HL-60(TB) leukemia it was 44% (inactive); in the experiment on CCRF-CEM leukemia it was 5.05% (active).
`COc1c(O)cc2c(c1OC)-c1ccc(SC)c(=O)cc1C(NC(C)=O)CC2` (stereo unspecified): the growth was -18.9% (active) in the experiment on HT29 colon; -13.2% (active) in the experiment on SNB-75 CNS; 18.5% (inactive) in the experiment with SNB-19 CNS; 5.68% (active) in the experiment with U251 CNS; -28.2% (active) in the experiment with SK-MEL-5 melanoma; 18.6% (inactive) in the experiment with UACC-62 melanoma. In addition, the growth is 15.4% (inactive) with LOX IMVI melanoma; 59.8% (inactive) in the experiment on SK-MEL-2 melanoma; 41.9% (inactive) in the experiment on EKVX NSCLC; 48.7% (inactive) in the experiment on SN12C renal; 16.2% (inactive) in the experiment on UO-31 renal; 48.7% (inactive) in the experiment with TK-10 renal. In addition, the growth in the experiment on ACHN renal was 3.04% (active); in the experiment with CAKI-1 renal, 19.3% (inactive); in the experiment with A498 renal, 7.2% (active); in the experiment with HL-60(TB) leukemia, -32.6% (active).
In the case of `c1ccc2c(c1)sc1ccccc12`, the growth is 99.8% (inactive) in the experiment with HT29 colon; 85.3% (inactive) with SNB-75 CNS; 99.3% (inactive) with U251 CNS; 84.7% (inactive) with PC-3 prostate; 91.1% (inactive) in the experiment with SK-MEL-5 melanoma; 100% (inactive) with UACC-62 melanoma. For the same molecule, the growth is 93.9% (inactive) in the experiment on LOX IMVI melanoma; 105% (inactive) with SK-MEL-28 melanoma; 113% (inactive) in the experiment with SK-MEL-2 melanoma; 93.6% (inactive) in the experiment with EKVX NSCLC; 98.4% (inactive) in the experiment on SN12C renal; 79.2% (inactive) in the experiment with UO-31 renal. The growth with ACHN renal was 89.6% (inactive); in the experiment with CAKI-1 renal, 84.4% (inactive); in the experiment with A498 renal, 113% (inactive); in the experiment with CCRF-CEM leukemia, 103% (inactive).
On to `COc1ccc2c(c1)C1(C)CCN(C)CC(C1)C2O` (stereo unspecified), for which the growth with HT29 colon is 98.5% (inactive); with SNB-75 CNS it was 84.2% (inactive); in the experiment on SNB-19 CNS it was 103% (inactive); in the experiment on U251 CNS, 99.3% (inactive); with PC-3 prostate, 88.6% (inactive); with SK-MEL-5 melanoma it was 99.5% (inactive). Further, the growth with UACC-62 melanoma was 108% (inactive); in the experiment with LOX IMVI melanoma it was 98.4% (inactive); in the experiment with SK-MEL-28 melanoma, 108% (inactive); in the experiment with SK-MEL-2 melanoma, 105% (inactive); in the experiment on TK-10 renal, 95% (inactive); in the experiment on CAKI-1 renal, 119% (inactive). The growth was 99.5% (inactive) with A498 renal, 89.1% (inactive) in the experiment with HL-60(TB) leukemia and 94.3% (inactive) in the experiment with CCRF-CEM leukemia.
For `CCCC[C@@H]1CCN2C[C@@H](O)[C@@H](O)[C@@H]2[C@H]1O`, the growth in the experiment with UACC-62 melanoma was 111% [100 µM] (inactive) and 89.9% [100 µM] (inactive); in the experiment with TK-10 renal, 113% [100 µM] (inactive) and 98.7% [100 µM] (inactive).
`Cc1ccccc1-n1c(/C=C\c2ccccn2)nc2ccccc2c1=O`: the growth in the experiment with HT29 colon was 79.7% (inactive); with SNB-75 CNS it was 44.9% (inactive); with SNB-19 CNS, 87.9% (inactive); in the experiment on PC-3 prostate it was 56.5% (inactive); in the experiment on SK-MEL-5 melanoma it was 73.7% (inactive); with UACC-62 melanoma, 64.5% (inactive). Further, the growth was 83.2% (inactive) with SK-MEL-28 melanoma; 79.4% (inactive) in the experiment on SK-MEL-2 melanoma; 82.8% (inactive) with EKVX NSCLC; 77.7% (inactive) with SN12C renal; 54.7% (inactive) in the experiment with UO-31 renal; 49% (inactive) in the experiment on TK-10 renal. Besides, the growth was 31.2% (inactive) in the experiment on CAKI-1 renal, 62.1% (inactive) in the experiment with A498 renal and 29.9% (inactive) in the experiment on CCRF-CEM leukemia.
For `CN(N)/N=N/c1nc[nH]c1[N+](=O)[O-]`, the growth was 21.2% [100 µM] (inactive) and -39.8% [100 µM] (active) with UACC-62 melanoma; 79.1% [100 µM] (inactive) and 9.85% [100 µM] (active) with TK-10 renal.
Consider `O=C1c2ccccc2C(=O)N1N1CC1c1ccccc1` (stereo unspecified), for which the growth was 110% (inactive) with HT29 colon; 100% (inactive) in the experiment on SNB-75 CNS; 104% (inactive) in the experiment on U251 CNS; 97.7% (inactive) in the experiment on PC-3 prostate; 101% (inactive) in the experiment on SK-MEL-5 melanoma; 105% (inactive) in the experiment with UACC-62 melanoma. For the same molecule, the growth with LOX IMVI melanoma is 96.6% (inactive); in the experiment on SK-MEL-28 melanoma, 108% (inactive); in the experiment on SN12C renal, 104% (inactive); with UO-31 renal, 91.3% (inactive); with TK-10 renal, 107% (inactive); in the experiment with ACHN renal it was 104% (inactive). In addition, the values for the growth in the experiment on CAKI-1 renal, in the experiment with A498 renal and in the experiment on CCRF-CEM leukemia were 95.7% (inactive), 104% (inactive) and 94.7% (inactive), respectively.
Take `O=C1C=CC(=O)N1CO`: in the experiment on HL-60(TB) leukemia, the growth was -11.7% (active).
As for `O=C1NC(=O)C(=Cc2ccccc2)C(=O)N1`, the growth was 105% (inactive) and 99% (inactive) with HT29 colon; 105% (inactive) and 96.5% (inactive) with SNB-75 CNS; 106% (inactive) with SNB-19 CNS; 97.4% (inactive) and 92.2% (inactive) in the experiment on U251 CNS; 81% (inactive) and 96.2% (inactive) in the experiment on PC-3 prostate; 109% (inactive) and 100% (inactive) in the experiment with SK-MEL-5 melanoma. Moreover, the growth in the experiment with UACC-62 melanoma was 90.3% (inactive) and 105% (inactive); in the experiment with LOX IMVI melanoma, 94% (inactive) and 97.1% (inactive); in the experiment on SK-MEL-28 melanoma, 104% (inactive) and 115% (inactive); in the experiment on SK-MEL-2 melanoma, 106% (inactive) and 114% (inactive); in the experiment on EKVX NSCLC, 98.4% (inactive) and 101% (inactive); in the experiment with SN12C renal it was 89.7% (inactive) and 102% (inactive). Further, the growth is 106% (inactive) and 102% (inactive) in the experiment with TK-10 renal; 84.2% (inactive) and 103% (inactive) with CAKI-1 renal; 90.7% (inactive) and 107% (inactive) in the experiment on CCRF-CEM leukemia.
